Experimental findings from PubChem BioAssay (NCI) are described below.

Some test systems named below: DU-145 prostate; K-562 leukemia; MALME-3M melanoma; MDA-MB-231 breast; RXF 393 renal; SF-268 CNS; SF-539 CNS; UACC-257 melanoma; M14 melanoma; HCT-15 colon; HT29 colon; SNB-75 CNS; SNB-19 CNS; U251 CNS; PC-3 prostate; SK-MEL-5 melanoma; UACC-62 melanoma; LOX IMVI melanoma; SK-MEL-28 melanoma; SF-295 CNS.
Holding throughout (assay): NCI-60 one-dose screen, 48 h (100 = growth as untreated, 0 = no growth, -100 = all killed)
What all share (details): 10 µM unless noted

The panel holds about 83,000 compounds, 20% with a hit somewhere; the sample as a whole holds those more often.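 Cells were grown in 96-well plates and exposed to the test compound at a single concentration for 48 hours; results are reported as percent growth, with values below 10 considered active.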 Values without a mark were called inactive. Active and inactive are the calls of the source.

Turning to `O=C1c2ccccc2C2N1CCC1CCc3ccccc3N12` (stereo not given), the growth with DU-145 prostate is 117%; in the assay on K-562 leukemia, 89.4%; in the assay on MALME-3M melanoma it was 88.9%; in the assay on MDA-MB-231 breast, 92.7%; in the assay with RXF 393 renal, 106%; in the assay on SF-268 CNS it was 111%. Moreover, the growth was 88.9% in the assay with SF-539 CNS; 102% in the assay on UACC-257 melanoma; 97.1% with M14 melanoma; 94.5% in the assay on HCT-15 colon; 100% in the assay on HT29 colon; 94.3% in the assay with SNB-75 CNS. In addition, the growth with SNB-19 CNS is 96.2%; in the assay with U251 CNS it was 89.7%; with PC-3 prostate, 76.3%; in the assay on SK-MEL-5 melanoma, 98%; in the assay on UACC-62 melanoma it was 82.2%; in the assay with LOX IMVI melanoma, 100%. Further, the growth in the assay on SK-MEL-28 melanoma is 109%.
`COc1ccc2[nH]cc(C(c3ccc(Cl)cc3)N3CCCC3)c2c1` (stereo not given): the growth was 101% in the assay with DU-145 prostate; 90.2% in the assay on K-562 leukemia; 72.8% in the assay on MALME-3M melanoma; 94.6% in the assay with MDA-MB-231 breast; 82.9% with RXF 393 renal; 92.5% in the assay with SF-268 CNS. For the same compound, the growth with SF-295 CNS was 94%; in the assay with SF-539 CNS it was 98.2%; in the assay on UACC-257 melanoma, 91.9%; in the assay with M14 melanoma it was 95%; with HCT-15 colon, 89.7%; in the assay on HT29 colon, 102%. The growth was 105% in the assay with SNB-19 CNS; 92% in the assay on U251 CNS; 74.8% in the assay on PC-3 prostate; 88.5% in the assay on SK-MEL-5 melanoma; 92.5% in the assay with UACC-62 melanoma; 90.7% in the assay with LOX IMVI melanoma. In the assay on SK-MEL-28 melanoma, the growth is 111%.
Consider `O=C1Nc2ccccc2/C1=C/c1c[nH]c2ccccc12`, for which the growth was 98.1% in the assay on DU-145 prostate; 82.8% in the assay on K-562 leukemia; 88.1% in the assay with MALME-3M melanoma; 71.7% with MDA-MB-231 breast; 90.9% in the assay with RXF 393 renal; 87.8% in the assay on SF-268 CNS. In addition, the growth was 80.6% in the assay with SF-539 CNS; 89.2% in the assay on UACC-257 melanoma; 91.8% in the assay with M14 melanoma; 63.9% with HCT-15 colon; 100% in the assay on HT29 colon; 62.1% in the assay on SNB-75 CNS. The growth was 83.8% in the assay with SNB-19 CNS; 76.2% in the assay on U251 CNS; 72.3% in the assay with PC-3 prostate; 94.2% in the assay with SK-MEL-5 melanoma; 81.8% in the assay on UACC-62 melanoma; 75.2% in the assay with LOX IMVI melanoma. Further, the growth in the assay on SK-MEL-28 melanoma was 101%.
On to `Cc1cc(C)c([O-])c(CN(C)CCN(C)Cc2cc(C)cc(C)c2[O-])c1.O=C([O-])c1cccc(C(=O)[O-])n1.[Ti+4]`, for which the growth in the assay with DU-145 prostate is 33.8%; in the assay with K-562 leukemia, -1.84% (active); in the assay with MALME-3M melanoma, -45.7% (active); in the assay with MDA-MB-231 breast, 44.6%; with RXF 393 renal, -43.5% (active); in the assay on SF-268 CNS, 23.9%. In addition, the growth in the assay with SF-295 CNS was 12.8%; in the assay with SF-539 CNS it was 7.18% (active); with UACC-257 melanoma, 19.8%; with M14 melanoma it was -49.8% (active); in the assay on HCT-15 colon, 36.4%; with SNB-75 CNS it was -12.1% (active). For the same compound, the growth with SNB-19 CNS was 26.6%; in the assay with U251 CNS it was 9.4% (active); with PC-3 prostate, -0.468% (active); in the assay with SK-MEL-5 melanoma, 9.84% (active); in the assay on UACC-62 melanoma it was 25.8%; with LOX IMVI melanoma it was -58.1% (active). Further, the growth in the assay on SK-MEL-28 melanoma is -27.2% (active).
As for `Clc1ncnc2scc(C3COc4ccccc4O3)c12` (stereo not given), the growth is 76.8% in the assay with DU-145 prostate; 69.8% in the assay with K-562 leukemia; 58.7% in the assay with MALME-3M melanoma; 98.3% with MDA-MB-231 breast; 99.6% in the assay on RXF 393 renal; 101% with SF-268 CNS. Also, the growth was 94.1% with SF-539 CNS; 93.2% with UACC-257 melanoma; 88.4% in the assay on M14 melanoma; 79.8% with HCT-15 colon; 103% in the assay on HT29 colon; 65.2% in the assay with SNB-75 CNS. The growth is 100% in the assay with SNB-19 CNS; 90.4% with U251 CNS; 98.8% in the assay on PC-3 prostate; 90.4% in the assay on SK-MEL-5 melanoma; 98.2% in the assay with UACC-62 melanoma; 41% in the assay with LOX IMVI melanoma. In addition, in the assay on SK-MEL-28 melanoma, the growth was 83.8%.
Take `COc1cc(C2CC(c3cccc(Nc4ccnc5cc(Cl)ccc45)c3)=NN2c2ccc(Cl)cc2)cc(OC)c1OC` (stereo not given): the growth was 75.1% in the assay on DU-145 prostate; 11.2% in the assay with K-562 leukemia; 44.5% with MALME-3M melanoma; 67% in the assay with MDA-MB-231 breast; 62.1% with RXF 393 renal; 51.9% with SF-268 CNS. The growth with SF-295 CNS was 3.25% (active); in the assay with SF-539 CNS, 43.3%; in the assay on UACC-257 melanoma, 57.1%; in the assay with M14 melanoma, 25.4%; in the assay with HCT-15 colon it was 54.2%; with HT29 colon, 76%. The growth was 85.9% in the assay on SNB-19 CNS; 75.2% in the assay on U251 CNS; 51% in the assay on PC-3 prostate; 34.2% in the assay with SK-MEL-5 melanoma; 9.05% (active) with UACC-62 melanoma; 43.5% with LOX IMVI melanoma. The growth in the assay on SK-MEL-28 melanoma is 51.4%.
Consider `COc1ccc(C2C3CCc4ccccc4C3=NN2C(=O)c2cc(OC)c(OC)c(OC)c2)cc1O` (stereo not given), for which the growth with DU-145 prostate was 111%; in the assay on K-562 leukemia, 52.7%; in the assay on MALME-3M melanoma, 77.2%; in the assay on MDA-MB-231 breast, 103%; in the assay with RXF 393 renal it was 56.8%; with SF-268 CNS, 105%. In addition, the growth was 91.2% with SF-295 CNS; 101% with SF-539 CNS; 110% in the assay with UACC-257 melanoma; 101% with M14 melanoma; 109% in the assay on HCT-15 colon; 109% in the assay with SNB-19 CNS. In addition, the growth with U251 CNS was 108%; in the assay with PC-3 prostate, 92.2%; in the assay with SK-MEL-5 melanoma it was 104%; with UACC-62 melanoma, 105%; in the assay with LOX IMVI melanoma it was 94.6%.
In the case of `Cc1cc(C)c2c(n1)sc1c(Nc3ccc(OCc4ccccc4)cc3)ncnc12`, the growth was 104% with DU-145 prostate; 95.2% with K-562 leukemia; 88.6% with MALME-3M melanoma; 109% in the assay with MDA-MB-231 breast; 104% with RXF 393 renal; 101% with SF-268 CNS. Besides, the growth was 101% with SF-295 CNS; 107% in the assay on SF-539 CNS; 106% with UACC-257 melanoma; 108% in the assay with M14 melanoma; 100% with HCT-15 colon; 103% in the assay with HT29 colon. Moreover, the growth is 101% in the assay with SNB-19 CNS; 98.4% in the assay on U251 CNS; 96.2% in the assay with PC-3 prostate; 104% in the assay with SK-MEL-5 melanoma; 105% with UACC-62 melanoma; 91.7% in the assay with LOX IMVI melanoma. Moreover, in the assay with SK-MEL-28 melanoma, the growth was 114%.
